# In the supplement of paper PMC8728848:
# Only a selection was taken, and the strongest signals are over-represented in it overall.
# B1: LBL-152 (Laetiporus bicolor), B0D650 (protein)
# chain: MSNEYNPPLGIAFRLCGLASDRVLFSRVSPSPEVFHHPKSEVYPDQWFVAIPGSGQNAGCYAIKSKNTGKVLFSRMSPDPRVGHIDGDGKYPDNWFKFEAGSGKYAGYFRLRAVASDTVLVSRTSTGTDTQVINYPATSAKYDDQYFTILFDHHHHHH
# Columns and labels:
# Assay in all cases: glycan array binding signal (z-score within array); higher = stronger binding
# Details in all cases: glycan notation: IUPAC condensed, linker removed
# [1] = target: Gal(b1-4)GlcNAc(b1-3)Gal(b1-4)GlcNAc(b1-3)Gal(b1-4)GlcNAc(b1-3)Gal(b1-4)GlcNAc(b1-2)Man(a1-3)[Gal(b1-4)GlcNAc(b1-3)Gal(b1-4)GlcNAc(b1-3)Gal(b1-4)GlcNAc(b1-3)Gal(b1-4)GlcNAc(b1-2)Man(a1-6)]Man(b1-4)GlcNAc(b1-4)GlcNAc
# Procedure, shortened: (§1)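 The Consortium for Functional Glycomics database supplied 3228 glycan arrays, of which those lacking an available protein sequence were dropped. The binding signal, a within-array Z-score, was averaged across arrays of the same protein sequence and across linkers. Negative scores can be read as non-binding.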
# [2] = target: Gal(b1-4)GlcNAc(b1-3)Gal(b1-4)GlcNAc(b1-3)Gal(b1-4)GlcNAc(b1-3)Gal(b1-4)GlcNAc(b1-2)Man(a1-3)[Gal(b1-4)GlcNAc(b1-3)Gal(b1-4)GlcNAc(b1-3)Gal(b1-4)GlcNAc(b1-3)Gal(b1-4)GlcNAc(b1-2)Man(a1-6)]Man(b1-4)GlcNAc(b1-4)[Fuc(a1-6)]GlcNAc
# Procedure, shortened: as §1
# [3] = target: Gal(b1-4)GlcNAc(b1-3)Gal(b1-4)GlcNAc(b1-3)Gal(b1-4)GlcNAc(b1-3)Gal(b1-4)GlcNAc(b1-2)[Gal(b1-4)GlcNAc(b1-3)Gal(b1-4)GlcNAc(b1-3)Gal(b1-4)GlcNAc(b1-3)Gal(b1-4)GlcNAc(b1-6)]Man(a1-6)[Gal(b1-4)GlcNAc(b1-3)Gal(b1-4)GlcNAc(b1-3)Gal(b1-4)GlcNAc(b1-3)Gal(b1-4)GlcNAc(b1-2)Man(a1-3)]Man(b1-4)GlcNAc(b1-4)[Fuc(a1-6)]GlcNAc
# Procedure, shortened: as §1
# [4] = target: Gal(b1-4)GlcNAc(b1-3)Gal(b1-4)GlcNAc(b1-3)Gal(b1-4)GlcNAc(b1-3)Gal(b1-4)GlcNAc(b1-3)Gal(b1-4)GlcNAc(b1-2)Man(a1-3)[Gal(b1-4)GlcNAc(b1-3)Gal(b1-4)GlcNAc(b1-3)Gal(b1-4)GlcNAc(b1-3)Gal(b1-4)GlcNAc(b1-3)Gal(b1-4)GlcNAc(b1-2)Man(a1-6)]Man(b1-4)GlcNAc(b1-4)GlcNAc
# Procedure, shortened: as §1
# [5] = target: Gal(b1-4)GlcNAc(b1-3)Gal(b1-4)GlcNAc(b1-3)Gal(b1-4)GlcNAc(b1-3)Gal(b1-4)GlcNAc(b1-3)Gal(b1-4)GlcNAc(b1-2)Man(a1-3)[Gal(b1-4)GlcNAc(b1-3)Gal(b1-4)GlcNAc(b1-3)Gal(b1-4)GlcNAc(b1-3)Gal(b1-4)GlcNAc(b1-3)Gal(b1-4)GlcNAc(b1-2)Man(a1-6)]Man(b1-4)GlcNAc(b1-4)[Fuc(a1-6)]GlcNAc
# Procedure, shortened: as §1
# [6] = target: Gal(b1-4)GlcNAc(b1-3)Gal(b1-4)GlcNAc(b1-3)Gal(b1-4)GlcNAc(b1-3)Gal(b1-4)GlcNAc(b1-3)Gal(b1-4)GlcNAc(b1-2)[Gal(b1-4)GlcNAc(b1-3)Gal(b1-4)GlcNAc(b1-3)Gal(b1-4)GlcNAc(b1-3)Gal(b1-4)GlcNAc(b1-3)Gal(b1-4)GlcNAc(b1-6)]Man(a1-6)[Gal(b1-4)GlcNAc(b1-3)Gal(b1-4)GlcNAc(b1-3)Gal(b1-4)GlcNAc(b1-3)Gal(b1-4)GlcNAc(b1-3)Gal(b1-4)GlcNAc(b1-2)Man(a1-3)]Man(b1-4)GlcNAc(b1-4)[Fuc(a1-6)]GlcNAc
# Procedure, shortened: as §1
# [7] = target: Gal(b1-4)GlcNAc(b1-3)Gal(b1-4)GlcNAc(b1-3)Gal(b1-4)GlcNAc(b1-3)Gal(b1-4)GlcNAc(b1-3)Gal(b1-4)GlcNAc(b1-3)Gal(b1-4)GlcNAc(b1-2)Man(a1-3)[Gal(b1-4)GlcNAc(b1-3)Gal(b1-4)GlcNAc(b1-3)Gal(b1-4)GlcNAc(b1-3)Gal(b1-4)GlcNAc(b1-3)Gal(b1-4)GlcNAc(b1-3)Gal(b1-4)GlcNAc(b1-2)Man(a1-6)]Man(b1-4)GlcNAc(b1-4)GlcNAc
# Procedure, shortened: as §1
# Gal6S(b1-4)GlcNAc = target: Gal6S(b1-4)GlcNAc
# Procedure, shortened: as §1
# [8] = target: GalNAc(b1-3)Gal(a1-6)Gal(b1-4)Glc
# Procedure, shortened: as §1
# GalNAc3S(b1-4)GlcNAc3S = target: GalNAc3S(b1-4)GlcNAc3S
# Procedure, shortened: as §1
# GalNAc4S6S(b1-4)GlcNAc = target: GalNAc4S6S(b1-4)GlcNAc
# Procedure, shortened: as §1
# [9] = target: GlcNAc(a1-4)Gal(b1-4)GlcNAc(b1-3)Gal(b1-4)[Fuc(a1-3)]GlcNAc(b1-3)Gal(b1-4)[Fuc(a1-3)]GlcNAc
# Procedure, shortened: as §1
# [10] = target: GlcNAc(b1-2)Man(a1-3)[GlcNAc(b1-4)][GlcNAc(b1-2)Man(a1-6)]Man(b1-4)GlcNAc(b1-4)GlcNAc
# Procedure, shortened: as §1
# [11] = target: GlcNAc(b1-3)Gal(b1-4)GlcNAc(b1-3)Gal(b1-4)GlcNAc(b1-3)Gal(b1-4)GlcNAc(b1-3)Gal(b1-4)GlcNAc(b1-2)Man(a1-3)[GlcNAc(b1-3)Gal(b1-4)GlcNAc(b1-3)Gal(b1-4)GlcNAc(b1-3)Gal(b1-4)GlcNAc(b1-3)Gal(b1-4)GlcNAc(b1-2)Man(a1-6)]Man(b1-4)GlcNAc(b1-4)GlcNAc
# Procedure, shortened: as §1
# [12] = target: GlcNAc(b1-3)Gal(b1-4)GlcNAc(b1-3)Gal(b1-4)GlcNAc(b1-3)Gal(b1-4)GlcNAc(b1-3)Gal(b1-4)GlcNAc(b1-2)Man(a1-3)[GlcNAc(b1-3)Gal(b1-4)GlcNAc(b1-3)Gal(b1-4)GlcNAc(b1-3)Gal(b1-4)GlcNAc(b1-3)Gal(b1-4)GlcNAc(b1-2)Man(a1-6)]Man(b1-4)GlcNAc(b1-4)[Fuc(a1-6)]GlcNAc
# Procedure, shortened: as §1
# GlcNAc(b1-3)Man = target: GlcNAc(b1-3)Man
# Procedure, shortened: as §1
# [13] = target: GlcNAc6S(b1-3)Gal(b1-4)GlcNAc
# Procedure, shortened: as §1
# [14] = target: Neu5Ac(a2-3)Gal(b1-3)GalNAc(b1-3)Gal(a1-4)Gal(b1-4)Glc
# Procedure, shortened: as §1
# [15] = target: Neu5Ac(a2-3)Gal(b1-3)GalNAc(b1-4)[Neu5Ac(a2-8)Neu5Ac(a2-3)]Gal(b1-4)Glc
# Procedure, shortened: as §1
# [16] = target: Neu5Ac(a2-3)Gal(b1-3)[Fuc(a1-4)]GlcNAc(b1-3)Gal(b1-3)[Fuc(a1-4)]GlcNAc
# Procedure, shortened: as §1
# [17] = target: Neu5Ac(a2-3)Gal(b1-4)GlcNAc(b1-2)Man
# Procedure, shortened: as §1
# [18] = target: Neu5Ac(a2-3)Gal(b1-4)GlcNAc(b1-2)[Neu5Ac(a2-3)Gal(b1-4)GlcNAc(b1-4)]Man(a1-3)[GlcNAc(b1-4)][Neu5Ac(a2-3)Gal(b1-4)GlcNAc(b1-4)Man(a1-6)]Man(b1-4)GlcNAc(b1-4)GlcNAc
# Procedure, shortened: as §1
# [19] = target: Neu5Ac(a2-3)Gal(b1-4)GlcNAc(b1-3)Gal(b1-4)GlcNAc(b1-6)[Gal(b1-3)]GalNAc
# Procedure, shortened: as §1
# [20] = target: Neu5Ac(a2-3)Gal(b1-4)GlcNAc(b1-6)GalNAc
# Procedure, shortened: as §1
# [21] = target: Neu5Ac(a2-3)GalNAc(b1-4)GlcNAc
# Procedure, shortened: as §1
# [22] = target: Neu5Ac(a2-3)[GalNAc(b1-4)]Gal(b1-4)GlcNAc(b1-3)GalNAc
# Procedure, shortened: as §1
# [23] = target: Neu5Ac(a2-6)Gal(b1-4)GlcNAc(b1-3)Gal(b1-4)GlcNAc(b1-3)Gal(b1-4)GlcNAc(b1-2)Man(a1-3)[Neu5Ac(a2-6)Gal(b1-4)GlcNAc(b1-3)Gal(b1-4)GlcNAc(b1-3)Gal(b1-4)GlcNAc(b1-2)Man(a1-6)]GalNAc
# Procedure, shortened: as §1
# [24] = target: Neu5Ac(a2-6)Gal(b1-4)GlcNAc(b1-3)Gal(b1-4)GlcNAc(b1-6)[Gal(b1-3)]GalNAc
# Procedure, shortened: as §1
# [25] = target: Neu5Ac(a2-8)Neu5Ac(a2-3)Gal(b1-4)Glc
# Procedure, shortened: as §1
binder,measurement,setting,value
B1,glycan array binding signal (z-score),[1],5.39
same,glycan array binding signal (z-score),[2],8.72
same,glycan array binding signal (z-score),[3],6.24
same,glycan array binding signal (z-score),[4],10.6
same,glycan array binding signal (z-score),[5],9.73
same,glycan array binding signal (z-score),[6],7.26
same,glycan array binding signal (z-score),[7],5.94
same,glycan array binding signal (z-score),Gal6S(b1-4)GlcNAc,-0.151
same,glycan array binding signal (z-score),[8],-0.159
same,glycan array binding signal (z-score),GalNAc3S(b1-4)GlcNAc3S,-0.163
same,glycan array binding signal (z-score),GalNAc4S6S(b1-4)GlcNAc,-0.15
same,glycan array binding signal (z-score),[9],-0.147
same,glycan array binding signal (z-score),[10],-0.153
same,glycan array binding signal (z-score),[11],3.47
same,glycan array binding signal (z-score),[12],4.51
same,glycan array binding signal (z-score),GlcNAc(b1-3)Man,-0.156
same,glycan array binding signal (z-score),[13],-0.157
same,glycan array binding signal (z-score),[14],-0.15
same,glycan array binding signal (z-score),[15],-0.145
same,glycan array binding signal (z-score),[16],-0.147
same,glycan array binding signal (z-score),[17],-0.149
same,glycan array binding signal (z-score),[18],-0.16
same,glycan array binding signal (z-score),[19],-0.162
same,glycan array binding signal (z-score),[20],-0.16
same,glycan array binding signal (z-score),[21],-0.153
same,glycan array binding signal (z-score),[22],-0.151
same,glycan array binding signal (z-score),[23],-0.134
same,glycan array binding signal (z-score),[24],-0.154
same,glycan array binding signal (z-score),[25],-0.157
